Laboratory results taken from PubChem BioAssay (NCI).
The panel holds about 83,000 compounds, 20% with a hit somewhere; the sample as a whole holds those more often.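 Interpretation: 100, growth as untreated; towards 0, rising growth inhibition; 0, no net growth; 0 to -100, cell death. Compounds scoring below 10 were considered active.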 Active and inactive are the calls of the source.

Columns and labels:
Assay in all cases: NCI-60 one-dose screen, 48 h (100 = growth as untreated, 0 = no growth, -100 = all killed)
Details in all cases: 10 µM unless noted
[1] = tested on: HCT-15 colon
[2] = tested on: HT29 colon
[3] = tested on: SNB-75 CNS
[4] = tested on: SNB-19 CNS
[5] = tested on: U251 CNS
[6] = tested on: PC-3 prostate
[7] = tested on: SK-MEL-5 melanoma
[8] = tested on: UACC-62 melanoma
[9] = tested on: LOX IMVI melanoma
[10] = tested on: SK-MEL-28 melanoma

Measured: growth

COc1cc(NC(C)CCCN)c2ncccc2c1Oc1ccc(Cl)cc1 (stereo not given)
inactive: [1] 84.5% | [2] 34.5% | [3] 78.7% | [4] 91% | [5] 72.7% | [6] 63.9% | [7] 81% | [8] 91.1% | [9] 39.9% | [10] 109%

COc1ccc(C2C=C(c3ccc(Cl)cc3)N=C3SC=CN32)cc1 (stereo not given)
inactive: [1] 110% | [2] 106% | [3] 86.7% | [4] 115% | [5] 105% | [6] 86.7% | [7] 111% | [8] 116% | [9] 99.6% | [10] 97.6%

COc1cc(-c2n/c(=C\c3c(O)[nH]c4cc(Cl)ccc34)cc3c2=Nc2ccccc2-3)cc(OC)c1OC
inactive: [1] 93.7% | [2] 24.3% | [3] 36.1% | [4] 63.9% | [5] 23.8% | [6] 52.2% | [7] 27.2% | [8] 56.8% | [9] 34.3% | [10] 43%

CCN(CC)CCCNc1cccc2c(C)cc(OC)nc12
inactive: [1] 94.9% | [2] 87.6% | [3] 76.8% | [4] 94.9% | [5] 94.3% | [6] 75.1% | [7] 91.3% | [8] 85.3% | [9] 105% | [10] 103%

CCCCn1c(C)nc2cc(Nc3nc(Cl)nc4nc[nH]c34)ccc21
inactive: [1] 90.7% | [2] 83.6% | [3] 78.4% | [4] 87.4% | [5] 77.2% | [6] 59.7% | [7] 73.6% | [8] 73% | [9] 90.4% | [10] 99.4%

NC(=O)c1noc(C(=O)c2ccccc2)c1N
inactive: [1] 89.4% | [2] 83.6% | [3] 95.9% | [4] 90.4% | [5] 85.8% | [6] 90.9% | [7] 97.9% | [8] 96.6% | [9] 98.8% | [10] 98.6%

Nc1c(C(=O)Nc2cccc(Cl)c2)sc2ncc(Br)cc12
inactive: [1] 82.5% | [2] 66.4% | [3] 56% | [4] 107% | [5] 10.8% | [6] 80.1% | [7] 95.6% | [8] 99.5% | [9] 39.9% | [10] 89.2%

COc1cc(Cn2c(-c3ccccc3)cc3c2-c2oncc2CC3)cc(OC)c1OC
inactive: [1] 27.6% | [4] 44.5% | [5] 24.1% | [6] 20.6% | [7] 18.4% | [8] 47.5% | [9] 39.4% | [10] 49.7%
active: [2] 4.59% | [3] -17.3%

Cc1ccccc1CNc1ncnc2[nH]ncc12
inactive: [1] 108% | [2] 103% | [3] 94.8% | [4] 95.5% | [5] 99.8% | [6] 311% | [7] 106% | [8] 97.8% | [9] 95% | [10] 136%

c1ccc2c(Cc3csc4ccccc34)csc2c1
inactive: [1] 76.1% | [2] 76.2% | [3] 66.9% | [4] 90.4% | [5] 81.9% | [6] 85.2% | [7] 91% | [8] 86.4% | [9] 84.3% | [10] 82.9%

O=C(Nc1cnc(C(F)(F)F)cn1)c1cc(Cl)ccc1O
active: [3] -20.4% | [5] 6.83% | [6] 5.49% | [7] -80.7% | [8] -5.58% | [9] 6.55% | [10] 3.09%
inactive: [1] 10.9% | [2] 22.6% | [4] 24.3%

CCOP(=O)(O)OP(=O)(O)OCC
inactive: [1] 98.5% | [2] 102% | [3] 81.3% | [4] 106% | [5] 105% | [6] 104% | [7] 113% | [8] 106% | [9] 92.7% | [10] 108%

COc1ccc(-n2nc(C(=O)NCC(=O)Nc3nc4cc(OC)ccc4s3)c3ccccc3c2=O)cc1
active: [2] -24.4% | [3] -65.9% | [4] 0.597% | [5] -39.8% | [6] 3.92% | [9] -32.4%
inactive: [1] 64.7% | [7] 48.9% | [8] 31.2% | [10] 21.1%

CCCCC(CCc1ccccn1)C(=O)c1ccccc1 (stereo not given)
inactive: [1] 107% | [2] 109% | [3] 89.8% | [4] 110% | [5] 114% | [6] 98.2% | [7] 103% | [8] 107% | [9] 96.5% | [10] 108%

O=C1/C(=C\c2cccn2C(=O)c2ccccc2)c2ccccc2N1c1c(Cl)cccc1Cl
inactive: [1] 64.7% | [2] 70% | [3] 71.9% | [4] 87.7% | [5] 72.8% | [6] 73.9% | [7] 83% | [8] 59.1% | [9] 37.5% | [10] 74.1%

Cc1ccc2cc3c(NC(=O)c4cccnc4)nn(C)c3nc2c1
inactive: [1] 91.6% | [2] 75.8% | [3] 73.8% | [4] 82.6% | [5] 85.2% | [6] 62.5% | [7] 83.1% | [8] 88.7% | [9] 92.4% | [10] 96%

C=CCn1c(SCC(=O)Nc2ccc(C(=O)/C=C/c3ccc(Cl)cc3)cc2)nnc1-c1ccc(Cl)cc1
inactive: [1] 77.2% | [2] 92.8% | [3] 73.8% | [4] 91.1% | [5] 79.7% | [6] 69.9% | [7] 90.6% | [8] 71.2% | [9] 89.9% | [10] 104%

COc1ccc(/C=C2\Cc3c(Br)cccc3C2=O)c(OC)c1
inactive: [1] 51.1% | [2] 64.4% | [3] 70.7% | [4] 53.3% | [5] 55.6% | [6] 81.1% | [7] 47.9% | [8] 38.9% | [9] 59.9% | [10] 64.3%

CC1CN(CCCOC(=O)Nc2ccc(Cl)cc2)CCN1C(C)(C)C (stereo not given)
inactive: [1] 114% | [2] 104% | [3] 114% | [4] 98.1% | [5] 108% | [6] 90% | [7] 97.6% | [8] 84.8% | [9] 91.9% | [10] 106%

Cc1cc(N=Nc2ccc(-c3ccc(N=Nc4ccc(O)c(C(=O)O)c4)cc3)cc2)c(N)c(N=Nc2ccc(C(=O)O)cc2)c1N
inactive: [1] 74.8% | [2] 76.6% | [3] 82.5% | [4] 95.5% | [5] 88.4% | [6] 78.1% | [7] 87% | [8] 71.2% | [9] 93.9% | [10] 80.6%

Cc1nc2ccc(Nc3nc(Cl)nc(N4CCOCC4)n3)cc2n1Cc1ccccc1
inactive: [1] 76.9% | [2] 96% | [3] 51.2% | [4] 94.6% | [5] 90.5% | [6] 87.1% | [7] 89.5% | [8] 92.3% | [9] 67.7% | [10] 82.8%

O=C(CS)OCC(COC(=O)CS)(COC(=O)CS)COC(=O)CS
inactive: [1] 85% | [2] 98.9% | [3] 74.5% | [4] 119% | [5] 103% | [6] 83.4% | [7] 102% | [8] 67.9% | [9] 70.5% | [10] 90.1%

COc1cc2c(cc1I)-c1c(cc(OC)c(OC)c1OC)CC[C@@H]2NC(C)=O
inactive: [3] 27.7% | [4] 28% | [5] 17.3% | [6] 27.2% | [8] 16.4% | [9] 33.8% | [10] 41.6%
active: [1] 9.35% | [2] 4.21% | [7] 2.44%

N=C(N)c1ccc(-c2ccc(-c3cc(Cl)cc(Cl)c3)o2)nc1
inactive: [7] 34.7%
active: [1] -67.1% | [2] -81.7% | [3] -90.7% | [4] -75.6% | [5] -88.3% | [6] -29.7% | [8] -86.2% | [9] -86.7% | [10] -79.2%

O=C(Nc1ccc2[nH]c3ccccc3c2c1)c1ccccc1Cl
inactive: [1] 31.7% | [3] 59.1% | [4] 82.9% | [5] 32.6% | [6] 54.1% | [7] 30.3% | [8] 56.4% | [9] 33.9% | [10] 57.8%
active: [2] 1.78%

COC(=O)c1cc(Cl)cc([N+](=O)[O-])c1O
inactive: [1] 109% | [2] 110% | [3] 97.2% | [4] 108% | [5] 112% | [6] 97.3% | [7] 106% | [8] 110% | [9] 114% | [10] 120%

O=C1CC2(O)CSc3nc(=O)cc(n32)N1 (stereo not given)
inactive: [1] 96.5% | [2] 103% | [3] 98.4% | [4] 91.6% | [5] 97.2% | [6] 93.9% | [7] 99.5% | [8] 102% | [9] 103% | [10] 104%
